Source: PMC5540273 (PLoS ONE, 2017)
Read-outs that look alike come from different tables or passages of the source.

What was measured:
BMPR1A = conditions: concentration: 1 μM, replicates: in singlicate; n = 1
BMPR1B = conditions: concentration: 1 μM, replicates: in singlicate; n = 1
BMPR2 = conditions: concentration: 1 μM, replicates: in singlicate; n = 1
BMX = conditions: concentration: 1 μM, replicates: in singlicate; n = 1
BRAF = conditions: concentration: 1 μM, replicates: in singlicate; n = 1
BRK = tested on: T1, BRK; conditions: concentration: 1 μM, replicates: in singlicate; n = 1
T1 construct: gene PTK6

BRSK1 = conditions: concentration: 1 μM, replicates: in singlicate; n = 1
BRSK2 = conditions: concentration: 1 μM, replicates: in singlicate; n = 1
BTK = conditions: n = 1
BUB1 = conditions: concentration: 1 μM, replicates: in singlicate; n = 1
[1] = concentration: 1 μM, replicates: in singlicate
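Note: KINOMEscan kinase panel screen.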

SMILES | %Inh (BMPR1A) [%] | %Inh (BMPR1B) [%] | %Inh (BMPR2) [%] | %Inh (BMX) [%] | %Inh (BRAF) [%] | %Inh (BRK) [%] | %Inh (BRSK1) [%] | %Inh (BRSK2) [%] | %Inh (BTK; [1]) [%] | %Inh (BUB1) [%] | %Inh (BTK; 1 µM) [%]
CCCc1ccc(S(=O)(=O)NC2CCN(c3ccnc(Nc4ccc(F)cc4)n3)C2)cc1 (stereo not drawn) [GSK1379715] | 0 | 0 | 0 | 2 | 0 | 0 | 0 | 0 | 0 | 29 | 
COc1ccc(C2=C(Nc3cccc(C(=O)O)c3)C(=O)NC2=O)cc1 [SB-390765] | 13 | 4 | 0 | 17 | 9 | 0 | 0 | 0 | 0 | 0 | 
Cl.c1ccc(-c2n[nH]cc2-c2ccnc(-c3ccc(CN4CCOCC4)cc3)c2)nc1 [GW776245] | 0 | 52 | 0 | 13 | 16 | 0 | 0 | 21 | 0 | 0 | 
Cn1ccc2ncnc(Oc3ccc(NC(=O)Nc4ccccc4)cc3)c21 | 0 | 0 | 0 | 42 | 0 | 6 | 0 | 17 | 0 | 0 | 
Cn1ccc2ncnc(Oc3ccc(Nc4nc5ccccc5[nH]4)cc3)c21 | 0 | 0 | 0 | 0 | 0 | 0 | 0 | 2 | 0 | 0 | 
Cc1c(O)cccc1Nc1ccnc2ccc(C(F)(F)F)cc12.Cl [GW466413] | 0 | 44 | 0 | 0 | 69 | 86 | 0 | 0 | 0 | 29 | 
Cc1cccc(-c2nc(Nc3ccncc3)c3ccccc3n2)n1 [GW855857] | 0 | 29 | 0 | 6 | 0 | 13 | 0 | 11 | 0 | 0 | 
Cc1ccc(C(=O)Nc2ccc(Nc3ccnc4cc(-c5ccccn5)ccc34)cc2O)cc1.Cl [GW440146] | 0 | 0 | 0 | 14 | 0 | 29 | 0 | 0 | 46 | 54 | 
Cl.NC(=O)c1cccc(Nc2nccc(Nc3ccc(Oc4cccc(Cl)c4)c(Cl)c3)n2)c1 [GW659008] | 0 | 0 | 3 | 14 | 0 | 69 | 0 | 0 | 0 | 36 | 
CN(C)CCN(C)C(=O)c1cc(-c2ccncc2)c(-c2ccc(Cl)c(O)c2)o1.Cl.Cl [SB-710397] | 0 | 0 | 31 | 0 | 94.5 | 29 | 2 | 0 | 10 | 95.2 | 
Cc1cc(-c2ccc3c(c2)CC[C@@H](N[C@@H](C)c2ccccc2)C3)cnc1N.Cl [GW412617] | 0 | 0 | 0 | 50 | 1 | 22 | 0 | 0 | 0 | 17 | 
COc1cc2nccc(Nc3ccc(NC(=O)c4ccc(C)cc4)c(O)c3)c2cc1OC.Cl [GW440132] | 1 | 0 | 0 | 22 | 0 | 36 | 0 | 3 | 32 | 31 | 
CS(=O)(=O)c1ccc(-c2nc3n(c2-c2ccncc2)CCC3)cc1 [SKF-105942] | 0 | 0 | 0 | 1 | 0 | 15 | 0 | 0 | 0 | 26 | 
CC(=O)Nc1nc2cnc(Nc3cc(NC(=O)c4cccc(CCC#N)c4)ccc3C)nc2s1 | 0 | 0 | 16 | 7 | 97.7 | 0 | 0 | 11 | 32 | 14 | 
NC(=O)c1nnc2ccccc2c1N | 7 | 10 | 36 | 90.1 | 23 | 9 | 22 | 0 |  | 12 | 43
O=C(O)COc1ncnc2cc(-c3ccc4[nH]ncc4c3)sc12 | 19 | 18 | 63 | 0 | 19 | 100 | 5 | 1 | 0 | 25 | 
O=S(=O)(c1ccc(-c2ccnc3[nH]ccc23)cc1)N1CCCC1 [GSK846226] | 0 | 0 | 24 | 10 | 0 | 0 | 0 | 0 | 0 | 0 | 
Cc1cccc(-c2nc(C)cc(Nc3ccncc3)n2)n1 [GSK257997] | 14 | 0 | 2 | 27 | 0 | 2 | 0 | 0 | 0 | 9 | 
